Bioassay records from PubChem.
The entries come from a sample that favours hits as a whole.
MARV entry inh – Marburg virus entry inhibition | actives 1.8% (n = 300,000) | Potency, µM (series often up to 37.8 µM), for the others: at the highest dose activity change, negative = inhibition, actives largely listed as inhibitors | Marburg virus pseudotyped entry inhibition, cell reporter; calls by dose curve; tested in HEK293 cells; further: potency means the concentration at half of the fitted maximal effect; on the % scale 0 is the no-effect control and ±100 the full control effect
LASV entry inh – blocks Lassa virus binding to or entry into cells. Lassa virus pseudotype entry inhibition, cell reporter. Potency, µM (top dose mostly 37.9 µM), without a hit: top-dose activity change, negative = inhibition, actives largely listed as inhibitors. actives 1.2% (n = 300,000). AID 540256; calls by dose curve; tested in HEK293 cells; further: potency means the concentration at half of the fitted maximal effect; on the % scale 0 is the no-effect control and ±100 the full control effect; nearly all actives have a fitted effect of over 50% in size
Vaccinia Venus – inhibitors of vaccinia virus (Venus reporter) | Vaccinia virus Venus reporter expression, fluorescence | Potency, µM (top dose mostly 36.5 µM), for the others: at the top dose activity change, negative = inhibition, most hits filed as inhibitors | actives 0.46% (n = 330,000) | AID 720580; calls by dose curve; tested in A549 cells; further: potency means the concentration at half of the fitted maximal effect; on the % scale 0 is the no-effect control and ±100 the full control effect; nearly all actives have a fitted effect of over 30% in size
Shiga inhibitor – Shiga toxin inhibition. Vero cells, Shiga toxin protein synthesis inhibition reporter. inhibition, % at 38.7 µM. actives 9.2% (n = 290,000); in the data active means inhibition mostly above about 28%, no sharp cut-off; inactive means mostly below about 43%; further: 0% is about no effect
Vaccinia mCherry – inhibitors of vaccinia virus infection (mCherry reporter signal); Potency, µM (top dose mostly 36.5 µM), for the others: at the top dose activity change, negative = inhibition, usual class: inhibitors; Vaccinia virus mCherry reporter infection, fluorescence; actives 0.63% (n = 310,000); calls by dose curve; tested in A549 cells; further: potency means the concentration at half of the fitted maximal effect; on the % scale 0 is the no-effect control and ±100 the full control effect; nearly all actives have a fitted effect of over 35% in size
CHX counter – counter-screen for Shiga toxin inhibitors: cycloheximide protein synthesis inhibition | max response, % | actives 12% (n = 300,000) | cell reporter, cycloheximide protein synthesis inhibition counterscreen; in the data active means max response mostly above about 13%, no sharp cut-off; inactive means mostly below about 14%; further: read at 38.3 µM for the half of the compounds with a filed dose; 0% is about no effect
* hit, by the source's call; i = inactive; ? = inconclusive; · = no result given; + = active, no number; [ ] = another dose, or the depositor's remark.

SMILES	MARV entry inh	LASV entry inh	Vaccinia Venus	Shiga inhibitor	Vaccinia mCherry	CHX counter
N/C(=N\OC(=O)c1ccccc1[N+](=O)[O-])c1cccnc1	23%	-9%	-11%	55*	-22%	35*
CCCn1c(SCC(=O)c2cc(C)n(-c3ccc4c(c3)OCO4)c2C)n[nH]c1=O	?	?	-23%	-5	-20%	-2
COc1cc(OC)cc(C(=O)Nc2nc(-c3nnn(-c4ccc(F)c(Cl)c4)c3C)ns2)c1	·	-11%[46.1 µM]	?	·	-25%	·
C(=N\Nc1nc2ccccc2s1)/c1ccco1	-29%	?	-26%	45*	-11%	44*
CC(C)NC(=O)c1cn([C@H]2CC[C@@H](NC(=O)/C=C/c3cccs3)CC2)nn1	·	·	-17%	·	-1%	·
O=C(Nc1ccccc1F)c1ccc2snnc2c1	·	·	·	60*	·	38*
COc1ccc(-c2cc3cc(OC)c(OC)cc3c(C)n2)cc1	-16%[46.1 µM]	-2%	-2%	75*	14%	34*
O=C(NCCCn1ccnc1)C(=O)Nc1ccccc1	-3%[46.1 µM]	·	-3%	28	-11%	16*
Cc1cc(C)n2nc(C(=O)NCCc3ccccc3)nc2n1	0%	?	-10%	92*	·	68*
COc1ccc(/C=N/n2c(-c3ccccc3)n[nH]c2=S)cc1	13%	?	-24%	-9	-14%	-4
Cc1cccc(N(C(=O)CCC(=O)Nc2cc(C)on2)C(C(=O)NC2CCCC2)c2ccc(C)o2)c1 (centres undefined)	·	·	·	28*	·	26*
O=C(NNC(=S)NCc1ccco1)c1ccc(Cl)s1	1%	13%	-10%	-2	-18%	-3
c1cncc(-c2nc(NCCCN3CCOCC3)c3c4c(sc3n2)CCC4)c1	10µM*	?	?	-4	-17%	7
CN(C)S(=O)(=O)c1ccc(C(=O)Nc2nnc(-c3cccs3)o2)cc1	·	·	·	16	·	19*
Cc1ccc(CSc2nnc(-c3cccnc3)o2)cc1	?	2%	-21%	-1	-11%	12
CN(C)c1ccc(N=Nc2ccnc3ccccc23)cc1	·	·	-12%	·	i	·
CCCCN(CC)CCNC(=O)c1cc2c(=O)oc3ccc(C)cc3c2s1	15%[46.1 µM]	7%[46.1 µM]	-8%	·	0%	·
O=C(CN1CCc2ccccc2C1)Nc1ccc(OC(F)(F)F)cc1	17%	-18%	-9%	6	-13%	-3
CN(C)S(=O)(=O)c1ccc(C(=O)Nc2nnc(SCC(=O)NCC3CCCO3)s2)cc1 (centres undefined)	-1%	-18%	-7%	-19	i	-4
CCCOc1ccc(C(=O)Nc2ccc3oc(-c4ccncc4)nc3c2)cc1	·	11%[46.1 µM]	-11%	·	-9%	·
COc1cccc2cc(C(=O)NCCc3c(C)[nH]c4ccc(F)cc34)c(=O)oc12	13%[46.1 µM]	12%[46.1 µM]	-1%	·	-7%	·
COc1ccccc1N(CC(=O)NCc1ccccc1)S(=O)(=O)c1cccs1	·	·	-14%	·	-2%	·
Cc1cc2ccc3ccccc3c2cc1CN(C)C	?	6%	1%	60*	-12%	33*
C/C(=N\Nc1ncc(Cl)cc1Cl)c1ccc(OC(F)F)cc1	13%	10%	-20%	42*	-25%	50*
Cc1ccc(NC(=O)CSc2ncc3ccccn23)cc1	6%[46.1 µM]	0%	-4%	70*	-7%	28*
SMILES	MARV entry inh	LASV entry inh	Vaccinia Venus	Shiga inhibitor	Vaccinia mCherry	CHX counter
C/C(=N\NC(=O)c1cccc(S(=O)(=O)Nc2ccccc2Cl)c1)c1ccco1	-1%	0%	-6%	2	i	2
COc1ccc2c(c1)[nH]c1c(=O)n(CC3CCCO3)cnc12 (centres undefined)	14%	?	·	23	·	28*
CCOC(=O)C(c1ccccc1)C(Nc1cc(C(F)(F)F)cc(C(F)(F)F)c1)c1ccccn1 (centres undefined)	?	0%	-3%	-13	-3%	-1
COc1cccc(C(=O)Nc2ccc(NC(=O)c3ccco3)nc2)c1	?	-8%	-18%	194*	-22%	63*
CCn1c(C)nc2cc(C(=O)NNC(=S)Nc3ccc(F)cc3)ccc21	·	·	·	58*	·	31*
Cc1ccc(C(=O)Nc2cc(-c3nc4cc(Cl)ccc4o3)ccc2C)c(C)c1	-22%[46.1 µM]	3%[46.1 µM]	-5%	·	-11%	·
COc1cc2c(cc1NC(=O)C(Cl)Cl)-c1ccc(NC(=O)C(Cl)Cl)cc1C2	?	?	10µM*	·	13µM*	·
N#CCCn1cc(C(=O)O)c(-c2ccc3ccccc3c2)n1	15%	0%	-14%	41	i	5
CC(C)(C)c1ccc(C(=O)NNC(=O)c2ccc(Cl)cc2)cc1	-9%	15%	-4%	-8	-10%	-3
O=C(CCC1N=C2c3ccccc3N=C(SCc3cccc(Cl)c3)N2C1=O)NCc1ccco1 (centres undefined)	-55%	?	-22%	24	-25%	15*
CCc1ccccc1-n1c(SCC(=O)Nc2ccc3c(c2)OCCO3)nc2[nH]ncc2c1=O	-1%	?	-15%	112*	i	53*
O=C1c2[nH]nc(-c3ccccc3O)c2C(c2ccc(Cl)cc2)N1CCc1ccccc1 (centres undefined)	?	?	-5%[7.34 µM]	·	-6%[7.34 µM]	·
CCOC(=O)N1C(=O)[C@](CC)(c2ccccc2)N1C(=O)OCC	·	·	-29%	9	?	19*
CCOc1ccc(-c2nnc(SCC(=O)N3CCCC3)o2)cc1	15%[46.1 µM]	29%	-8%	2	i	-1
O=C(NNC(=O)c1cc2ccccc2o1)c1ccc(Cl)cc1	?	5%	-10%	-5	-14%	0
OC(COc1ccc(Cl)cc1Cl)Cn1ccnc1 (centres undefined)	?	9%	-4%	17	-13%	13*
O=C(NCc1cccnc1)c1ccc([N+](=O)[O-])o1	·	·	·	30	·	31*
CCCc1cc(=O)[nH]c(SCc2nc(-c3ccccc3)no2)n1	·	-1%[46.1 µM]	-1%	·	i	·
CN(Cc1ccccc1)c1nc(N)nc(Cl)c1C=O	?	-2%	-6%	20	i	-9
Cc1ccc(O)c(-c2ccnc3cc(-c4ccc(Cl)cc4)nn23)c1	0%[46.1 µM]	2%[46.1 µM]	-13%	·	-23%	·
C/C(=N\NC(=O)C1(C)CC1(Br)Br)c1cccc(NC(=O)c2ccc(C)o2)c1 (centres undefined)	?	?	-26%	52*	-22%	28*
Cc1ccc(-c2nc3ccc(NS(=O)(=O)c4ccccc4)cc3[nH]2)o1	-1%	-29%	-25%	130*	-15%	66*
C/C(=N\NS(=O)(=O)c1ccc([N+](=O)[O-])cc1)c1ccc(NC(=O)c2ccco2)cc1	3%[46.1 µM]	·	-5%	78	-9%	25*
CCC(=O)Nc1nnc(/C=C/c2ccccc2)s1	·	·	·	49*	·	44*
COc1ccccc1C1CN(CC(=O)N2CCC(N3CCOCC3)CC2)Cc2ccccc2O1 (centres undefined)	·	·	-3%	·	-3%	·
